Among the test systems are K-562 leukemia; MALME-3M melanoma; MDA-MB-231 breast; RXF 393 renal; SF-268 CNS; SF-295 CNS; SF-539 CNS; UACC-257 melanoma; M14 melanoma; HCT-15 colon; HT29 colon; SNB-75 CNS; SNB-19 CNS; U251 CNS; PC-3 prostate; UACC-62 melanoma; SK-MEL-28 melanoma; SK-MEL-2 melanoma; SK-MEL-5 melanoma; LOX IMVI melanoma.
What all share (assay): NCI-60 one-dose screen, 48 h (100 = growth as untreated, 0 = no growth, -100 = all killed)
What all share (conditions): 10 µM unless noted

About 83,000 compounds went through this panel and 20% of them were active in at least one assay; those are over-represented in the sample as a whole.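 Percent growth is the endpoint: 0 to 100 indicates growth inhibition (40 means 60% inhibition), 0 means no net growth, and negative values indicate cell death.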 Values without a mark were called inactive. Active and inactive are the calls of the source. Rule for the calls: active = growth percent below 10; inactive = the rest.

For the compound `CSc1ccc2c(c1)N(C(=O)/C(C#N)=C/c1c[nH]c3ccccc13)c1ccccc1S2`, the growth in the assay on K-562 leukemia was 16.4%; in the assay on MALME-3M melanoma, 55.7%; with MDA-MB-231 breast it was 53.2%; with RXF 393 renal, 38.8%; in the assay with SF-268 CNS it was 55.8%; in the assay on SF-295 CNS, 15%. Moreover, the growth was 7.54% (active) in the assay on SF-539 CNS; 57% in the assay on UACC-257 melanoma; 29.5% with M14 melanoma; 27.3% with HCT-15 colon; 12.2% in the assay with HT29 colon; 8.61% (active) in the assay on SNB-75 CNS. The growth with SNB-19 CNS is 41%; in the assay with U251 CNS it was 42.1%; in the assay on PC-3 prostate, 28.8%; with UACC-62 melanoma it was 41.8%; with SK-MEL-28 melanoma it was 58.5%; in the assay with SK-MEL-2 melanoma, 35.6%.

For the compound `Cc1ccccc1NC(=O)/C=C/c1ccc(OCCOc2ccc3c(C)cc(=O)oc3c2)cc1`, the growth in the assay on K-562 leukemia was 88.8%; in the assay with MALME-3M melanoma, 89.7%; with MDA-MB-231 breast, 91.8%; in the assay with RXF 393 renal, 95.3%; in the assay on SF-268 CNS it was 89.2%; in the assay with SF-295 CNS it was 104%. In addition, the growth was 50.8% with SF-539 CNS; 101% in the assay with UACC-257 melanoma; 98.2% in the assay on M14 melanoma; 74.7% with HCT-15 colon; 96.7% in the assay on HT29 colon; 84.1% in the assay on SNB-75 CNS. Further, the growth with SNB-19 CNS was 86.4%; in the assay on U251 CNS, 85.8%; in the assay with PC-3 prostate it was 95.8%; in the assay on SK-MEL-5 melanoma, 92.6%; in the assay on LOX IMVI melanoma, 88.5%; with SK-MEL-28 melanoma it was 90.9%. For the same compound, in the assay on SK-MEL-2 melanoma, the growth is 103%.

As to `CCOC(=O)c1c(NC(=O)c2cccc(C(F)(F)F)c2)sc2cc(O)ccc12`, the growth in the assay on K-562 leukemia is 97.3%; with MALME-3M melanoma it was 92.4%; in the assay on MDA-MB-231 breast, 87.1%; with RXF 393 renal it was 113%; in the assay on SF-268 CNS, 96.9%; in the assay with SF-295 CNS, 102%. The growth with SF-539 CNS was 89.7%; in the assay on UACC-257 melanoma it was 108%; in the assay on M14 melanoma, 101%; with HCT-15 colon, 92.8%; in the assay with HT29 colon, 105%; in the assay with SNB-75 CNS it was 73.4%. The growth is 96% in the assay with SNB-19 CNS; 98.9% in the assay on U251 CNS; 94.8% with PC-3 prostate; 97.9% in the assay with UACC-62 melanoma; 108% with SK-MEL-28 melanoma; 100% with SK-MEL-2 melanoma.

In the case of `COc1ccc(C(=O)/C=C/c2ccc(OCc3ccc(C)cc3)c(OC)c2)cc1OC`, the growth in the assay with K-562 leukemia is 25.4%; with MALME-3M melanoma it was 87.8%; in the assay with MDA-MB-231 breast it was 59%; in the assay with RXF 393 renal, 103%; with SF-268 CNS, 72.4%; in the assay on SF-295 CNS it was 75.2%. Besides, the growth was 72.1% with SF-539 CNS; 80.3% in the assay on UACC-257 melanoma; 86.8% with M14 melanoma; 34.4% in the assay with HCT-15 colon; 68.8% in the assay with HT29 colon; 72% with SNB-75 CNS. In addition, the growth with SNB-19 CNS was 69.8%; in the assay on U251 CNS, 49.9%; in the assay with PC-3 prostate, 55.9%; in the assay on SK-MEL-5 melanoma it was 64.5%; with SK-MEL-28 melanoma, 82.3%; in the assay on SK-MEL-2 melanoma, 94.3%.

On to `COc1ccc(NC2=C(Cl)C(=O)C(C)=C(C)C2=O)cc1OC`, for which the growth with K-562 leukemia was 60%; with MALME-3M melanoma, 99.7%; in the assay with MDA-MB-231 breast it was 44.9%; with RXF 393 renal it was 108%; in the assay on SF-268 CNS, 93.5%; with SF-295 CNS, 101%. Also, the growth is 94.7% with SF-539 CNS; 95.1% in the assay with UACC-257 melanoma; 95.7% in the assay with M14 melanoma; 96.1% in the assay on HCT-15 colon; 101% in the assay on HT29 colon; 126% in the assay with SNB-75 CNS. In addition, the growth with SNB-19 CNS was 84.7%; with U251 CNS, 77.7%; in the assay with PC-3 prostate, 67.9%; in the assay with SK-MEL-28 melanoma it was 108%.

Regarding `O=C(Nc1nc2ccc(O)cc2s1)c1cccc(C(F)(F)F)c1`, the growth is 18.7% in the assay with K-562 leukemia; 81.6% in the assay with MALME-3M melanoma; 90.7% in the assay on MDA-MB-231 breast; 103% with RXF 393 renal; 59.4% in the assay on SF-268 CNS; 69.9% in the assay on SF-295 CNS. Further, the growth was 72.5% in the assay with SF-539 CNS; 70.1% with UACC-257 melanoma; 50.1% with M14 melanoma; 47.1% in the assay on HCT-15 colon; 102% with HT29 colon; 118% with SNB-75 CNS. For the same compound, the growth in the assay on SNB-19 CNS is 95.4%; in the assay on U251 CNS it was 62.7%; in the assay on PC-3 prostate, 58.2%; in the assay with UACC-62 melanoma it was 45.6%; with SK-MEL-28 melanoma, 82.2%; with SK-MEL-2 melanoma, 57.2%.

As for `Cc1cccc2sc(/N=C(\N)C(Br)Br)nc12`, the growth in the assay on K-562 leukemia was 4.43% (active); with MALME-3M melanoma, -53.6% (active); in the assay on MDA-MB-231 breast it was 6.18% (active); in the assay on RXF 393 renal, -22.5% (active); in the assay on SF-268 CNS, 72.4%; in the assay with SF-295 CNS, 29%. Also, the growth in the assay with SF-539 CNS is 8.75% (active); in the assay with UACC-257 melanoma, 67.8%; in the assay on M14 melanoma, 32.6%; in the assay with HCT-15 colon it was -36.5% (active); in the assay on HT29 colon it was -30.4% (active); in the assay on SNB-75 CNS it was 7.62% (active). The growth in the assay with SNB-19 CNS was 46.8%; in the assay on U251 CNS, 9.02% (active); with PC-3 prostate, 40.8%; in the assay on SK-MEL-5 melanoma, 51.4%; with LOX IMVI melanoma, -86% (active); with SK-MEL-28 melanoma, 38.4%. For the same compound, the growth with SK-MEL-2 melanoma was 5.61% (active).

Consider `CCOc1ccc2nc(NC(=O)c3ccc(C(F)(F)F)cc3)sc2c1`, for which the growth with K-562 leukemia was 108%; in the assay on MALME-3M melanoma, 112%; with MDA-MB-231 breast, 106%; in the assay on RXF 393 renal, 114%; in the assay on SF-268 CNS, 106%; in the assay on SF-295 CNS it was 111%. The growth with SF-539 CNS is 105%; in the assay with UACC-257 melanoma, 107%; with M14 melanoma, 107%; with HCT-15 colon, 100%; with HT29 colon, 97.9%; with SNB-75 CNS, 102%. For the same compound, the growth with SNB-19 CNS is 101%; with U251 CNS, 100%; with PC-3 prostate, 108%; in the assay on SK-MEL-28 melanoma, 105%; in the assay on SK-MEL-2 melanoma, 103%.

On to `COc1ccc2[nH]cc(-c3cc(N)n4nc(-c5c[nH]c6ccc(OC)cc56)cc4n3)c2c1`, for which the growth with K-562 leukemia was -35.5% (active); in the assay with MALME-3M melanoma it was -68.4% (active); in the assay on MDA-MB-231 breast it was -12.6% (active); in the assay on RXF 393 renal, -50.6% (active); with SF-268 CNS it was -30% (active); in the assay on SF-295 CNS, 25.2%. Also, the growth in the assay with SF-539 CNS was -89.7% (active); in the assay with UACC-257 melanoma, -21.8% (active); with M14 melanoma, -78.3% (active); with HCT-15 colon, 1.36% (active); in the assay on SNB-75 CNS it was 106%; in the assay with SNB-19 CNS it was 78.6%. In addition, the growth was -87.6% (active) with U251 CNS; 5.09% (active) in the assay on PC-3 prostate; 3.11% (active) with SK-MEL-5 melanoma; -53.4% (active) in the assay with UACC-62 melanoma; -63.9% (active) with LOX IMVI melanoma; -69.4% (active) in the assay with SK-MEL-28 melanoma. Further, the growth with SK-MEL-2 melanoma is 72.5%.

Source of the values: PubChem BioAssay (NCI).
